For test [1], the system named is Human papillomavirus type 1a protein E7 (residues 44-93). As to the kind of experiment: small molecules binding HPV E7 44-93 – biochemical, small-molecule microarray, residues 44-93, 635 nm fluorescence, primary screen (AID 1108).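 Note: E7 fragment applied at 1 µg/mL in TBST for 1 h at 4 C; score combines spot fluorescence with its signal to noise ratio.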 As to conditions: fluorescence 635 nm, higher = more signal.
Test [2] in a line: hepatitis C replication reporter changes, two-sided – Huh7 cells, luciferase reporter, HCV replication inhibitor project, primary screen (AID 1109).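 Note: huh7 hepatoma cells harbouring a luciferase neomycin HCV replicon reporter; luciferase luminescence as measure of HCV replicon replication; test concentration not given here.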 As to conditions: Huh7 HCV replicon luciferase reporter, 48 h; higher = more signal.
In test [3] the target is Left-right determination factor 2 (Homo sapiens) (UniProt O00292). The test is described as follows: small molecules binding LEFTY2 protein – biochemical, small-molecule microarray, 635 nm fluorescence scan, primary screen (AID 1110). As to conditions: higher = more signal.
Chain of Left-right determination factor 2 (Homo sapiens) (O00292 whole entry, looked up): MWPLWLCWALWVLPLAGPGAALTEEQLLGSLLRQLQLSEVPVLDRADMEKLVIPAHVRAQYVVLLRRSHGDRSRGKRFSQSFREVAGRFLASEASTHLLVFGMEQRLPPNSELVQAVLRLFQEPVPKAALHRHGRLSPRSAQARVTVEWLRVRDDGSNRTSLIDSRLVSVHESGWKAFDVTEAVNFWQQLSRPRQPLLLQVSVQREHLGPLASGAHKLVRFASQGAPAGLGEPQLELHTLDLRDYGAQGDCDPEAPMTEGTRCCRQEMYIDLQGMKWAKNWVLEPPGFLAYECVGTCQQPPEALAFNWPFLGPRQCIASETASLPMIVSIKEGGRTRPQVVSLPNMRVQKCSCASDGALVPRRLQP
Test [4] has as its target Calmodulin-1 (Homo sapiens) (UniProt P0DP23). The test is described as follows: small molecules binding calmodulin-1 with EGTA – biochemical, small-molecule microarray, Cy5-labelled CALM1, profiling panel (AID 1111).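 Note: labelled calmodulin applied in Tris saline Tween buffer holding calcium plus EGTA and DTT.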 As to conditions: Cy5-CALM1 binding fluorescence, higher = more signal.
Test [5] shares this target. As to the kind of experiment: small molecules binding Ca-loaded calmodulin-1 – biochemical, small-molecule microarray, Cy5-labelled CALM1, plus calcium, artefact control for SMM control-protein annotation, profiling panel (AID 1112).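 Note: score merges spot fluorescence with signal to noise from triplicate slides.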 As to conditions: Cy5-CALM1 binding fluorescence, higher = more signal.
A short description of test [6]: probe aWnt5a binding to arrayed compounds – biochemical, biotinylated probe, 635/667 nm fluorescence, primary screen (AID 1113).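 Note: score merges 667 nm fluorescence intensity with signal-to-noise per printed feature.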 As to conditions: small-molecule microarray, higher = more signal.
A short description of test [7]: probe aShh binding to arrayed compounds – biochemical, biotinylated probe, 635/667 nm fluorescence, primary screen (AID 1114).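 Note: probe is biotin-labelled aShh protein from a stem cell growth factor screen; measures binding of labelled protein to compounds printed on the slide; score merges feature fluorescence at 667 nm with signal-to-noise.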 As to conditions: small-molecule microarray, higher = more signal.
Test [8] is described as follows: probe aNog binding to arrayed compounds – biochemical, biotinylated probe, 635/667 nm fluorescence, primary screen (AID 1115).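 Note: probe is biotinylated aNog protein used at 0.15 µg/mL for 1 h at 4 C; z-score combines 667 nm fluorescence of each spot with its signal to noise.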 As to conditions: small-molecule microarray, higher = more signal.
Test [9] has as its target Torsin-1A-interacting protein 1 (Homo sapiens) (UniProt Q5JTV8). The test is described as follows: compound microarray binding of lysate hLAP1 – cell lysate, small-molecule microarray, COS7 lysate, 635/667 nm fluorescence, primary screen (AID 1116). As to conditions: 635 nm fluorescence, higher = more signal.
Test [10] addresses Alpha-bungarotoxin (Bungarus multicinctus) (UniProt P60615). The test is described as follows: compounds binding labelled alpha-BTX control protein – biochemical, small-molecule microarray, Alexa647 label, 635/667 nm fluorescence, artefact control for SMM control protein annotation, profiling panel (AID 1117). As to conditions: alpha-BTX-A647 binding fluorescence, higher = more signal.

A further test concerns the target Albumin (Bos taurus) (UniProt P02769). As to the kind of experiment: compounds binding labelled BSA control protein – biochemical, small-molecule microarray, Alexa647 label, 635/667 nm fluorescence, artefact control for SMM control protein annotation, profiling panel (AID 1118).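 Note: score merges 667 nm emission intensity and signal-to-noise per printed compound spot.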 As to conditions: BSA-A647 binding, fluorescence 635 nm, higher = more signal.
Test [11] can be described thus: probe aXIP binding to arrayed compounds – biochemical, NeuroSMM set, 635/667 nm fluorescence, primary screen (AID 1119).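 Note: probe is the protein aXip251-270 applied at 1 µg/mL to compound-printed slides; binding of probe to printed compounds measured as 667 nm fluorescence plus signal to noise.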 As to conditions: small-molecule microarray, higher = more signal, called active from +8 up or from −8 down.
Test [12] can be described thus: probe aNOTCH3 binding on compound microarray – biochemical, small-molecule microarray, 635/667 nm fluorescence, primary screen (AID 1120).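 Note: probe is a biotin-tagged antibody raised against NOTCH3 rather than NOTCH3 protein; score merges spot fluorescence near 667 nm with spot signal to noise.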 As to conditions: higher = more signal.
A short description of test [13]: probe aNOTCH2 binding on compound microarray – biochemical, small-molecule microarray, 635/667 nm fluorescence, primary screen (AID 1121).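 Note: score merges feature fluorescence read at 667 nm with its signal to noise.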 As to conditions: higher = more signal.
The target in test [14] is Carbonic anhydrase 2 (Homo sapiens) (UniProt P00918). As to the kind of experiment: compounds binding carbonic anhydrase 2 – biochemical, small-molecule microarray, Alexa647-labelled CAII, profiling panel (AID 1122). As to conditions: CAII-A647 binding fluorescence, higher = more signal.
The nature of test [15]: COS7 lysate on small-molecule microarray, probe aHis, 635 nm (AID 1123).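 Note: z-score combines 667nm fluorescence intensity with signal-to-noise per printed compound spot.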 As to conditions: COS7 cell lysate, fluorescence, higher = more signal.
Test [16] in a line: probe aLAP1 signal on lysate-treated microarray – cell lysate, small-molecule microarray, COS7 lysate, primary screen (AID 1124).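 Note: lysate comes from COS7 cells expressing LAP1 and is applied at 0.3 µg/mL; score merges spot fluorescence near 667 nm with signal-to-noise over triplicate slides.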 As to conditions: probe aLAP1, fluorescence, higher = more signal.
In another test the test system is Sam68 (KHDRBS1). As to the kind of experiment: compounds binding KHDRBS1 protein – biochemical, small-molecule microarray, 635 nm fluorescence, primary screen (AID 1125).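 Note: score merges 667 nm channel intensity with signal to noise over triplicate slides.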 As to conditions: higher = more signal.
Test [17] concerns Chordin-like protein 2 (CHRDL2). As to the kind of experiment: compounds binding chordin-like 2 – biochemical, small-molecule microarray, 635 nm fluorescence, primary screen (AID 1126).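 Note: printed compound slides probed with Chrdl2 protein at 4 µg/mL for 1 h at 4 C; score merges 667 nm emission intensity with signal to noise over three replicate slides.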 As to conditions: fluorescence 635 nm, higher = more signal.
In test [18] the target is Concanavalin-A (Canavalia ensiformis) (UniProt P02866). As to the kind of experiment: compounds binding concanavalin A lectin – biochemical, small-molecule microarray, Alexa647 label, 635 nm, artefact control for SMM control protein annotation, primary screen (AID 1127).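 Note: z combines 667 nm emission intensity with signal-to-noise across three replicate slides.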 As to conditions: ConA-A647 binding fluorescence, higher = more signal.
Chain of Concanavalin-A (Canavalia ensiformis) (P02866 whole entry, looked up): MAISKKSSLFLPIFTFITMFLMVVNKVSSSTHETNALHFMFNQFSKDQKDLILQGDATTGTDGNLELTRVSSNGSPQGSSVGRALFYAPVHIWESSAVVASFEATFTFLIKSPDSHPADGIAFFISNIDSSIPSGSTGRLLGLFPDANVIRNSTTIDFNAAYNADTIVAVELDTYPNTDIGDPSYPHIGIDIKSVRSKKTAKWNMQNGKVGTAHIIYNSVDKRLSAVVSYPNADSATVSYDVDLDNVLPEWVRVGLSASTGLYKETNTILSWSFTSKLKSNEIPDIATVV

Activity calls are given as the source filed them.

This passage reports composite z-score, z-score and composite Z-score results from PubChem BioAssay.

Chain of Torsin-1A-interacting protein 1 (Homo sapiens) (Q5JTV8 whole entry, looked up): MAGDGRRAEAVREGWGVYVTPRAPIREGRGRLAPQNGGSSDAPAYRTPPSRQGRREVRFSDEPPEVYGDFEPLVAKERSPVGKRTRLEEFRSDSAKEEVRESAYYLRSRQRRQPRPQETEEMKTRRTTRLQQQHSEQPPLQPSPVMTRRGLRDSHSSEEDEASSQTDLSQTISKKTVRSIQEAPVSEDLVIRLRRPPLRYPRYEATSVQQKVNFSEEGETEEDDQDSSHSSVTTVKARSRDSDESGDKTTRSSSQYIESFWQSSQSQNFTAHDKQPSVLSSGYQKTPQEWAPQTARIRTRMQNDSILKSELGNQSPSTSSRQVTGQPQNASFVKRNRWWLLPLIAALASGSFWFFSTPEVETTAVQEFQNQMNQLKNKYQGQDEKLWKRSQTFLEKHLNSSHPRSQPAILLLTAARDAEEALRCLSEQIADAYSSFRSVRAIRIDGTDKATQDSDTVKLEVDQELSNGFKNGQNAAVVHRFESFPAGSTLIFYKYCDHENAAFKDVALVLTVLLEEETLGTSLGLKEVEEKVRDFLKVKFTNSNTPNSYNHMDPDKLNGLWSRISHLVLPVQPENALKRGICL
Chain of Alpha-bungarotoxin (Bungarus multicinctus) (P60615 whole entry, looked up): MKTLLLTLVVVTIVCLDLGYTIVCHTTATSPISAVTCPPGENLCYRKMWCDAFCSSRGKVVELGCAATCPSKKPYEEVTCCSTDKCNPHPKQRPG
Chain of Albumin (Bos taurus) (P02769 whole entry, looked up): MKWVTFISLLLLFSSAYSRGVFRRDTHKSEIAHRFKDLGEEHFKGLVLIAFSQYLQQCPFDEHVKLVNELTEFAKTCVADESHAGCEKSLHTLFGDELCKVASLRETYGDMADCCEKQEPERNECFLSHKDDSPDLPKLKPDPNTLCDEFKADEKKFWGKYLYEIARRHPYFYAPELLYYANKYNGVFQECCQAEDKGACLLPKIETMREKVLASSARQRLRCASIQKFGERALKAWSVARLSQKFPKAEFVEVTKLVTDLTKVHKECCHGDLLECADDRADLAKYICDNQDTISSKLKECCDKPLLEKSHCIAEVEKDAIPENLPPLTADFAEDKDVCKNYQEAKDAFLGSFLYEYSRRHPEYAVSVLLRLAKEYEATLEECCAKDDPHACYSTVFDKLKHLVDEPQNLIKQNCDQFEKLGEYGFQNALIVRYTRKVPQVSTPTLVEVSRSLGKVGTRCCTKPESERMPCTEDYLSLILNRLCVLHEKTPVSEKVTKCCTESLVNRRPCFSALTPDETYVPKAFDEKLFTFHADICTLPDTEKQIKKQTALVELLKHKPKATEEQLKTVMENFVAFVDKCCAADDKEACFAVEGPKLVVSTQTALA

Consider `C[C@@H]1C=CCC(=O)OC[C@H]2O[C@@H](C=C[C@@H]2O)[C@H](C)C=CCC(=O)OC[C@H]2O[C@H]1C=C[C@@H]2O`, for which the composite z-score in test [1] is 0.14; in test [3], 1.53; in test [4], -0.365; in test [5] it was -2.23; in test [6], 0.275; in test [7] it was 0.186. Moreover, the composite z-score in test [8] was 0.854; in test [9] it was 0.196; in test [10], -0.22; with Albumin (Bos taurus), -0.581; in [12] it was 0.716; in [13], -0.0318. Moreover, the composite z-score was -0.227 in test [14]; -0.268 in test [15]; -0.725 in test [16]; 0.65 with Sam68 (KHDRBS1); 1.58 in test [17]; -0.343 in test [18]. This molecule had a z-score in test [2] of -0.541. For the same molecule, the composite Z-score in test [11] was 1.21 (inactive).

On to `COc1ccc(C(=O)Nc2ccc(CN3C(=O)[C@]4(O[C@H](CCn5cc(CCO)nn5)[C@@H]([Si](C)(C)c5ccc(OC)cc5)[C@@H]4C)c4ccccc43)cc2)cc1`, for which the composite z-score in [1] is 1.05; in test [3] it was 0.465; in test [4], 0.62; in test [5], -0.0683; in test [6], 0.0857; in test [7] it was 0.199. The composite z-score is -0.363 in [8]; 0.793 in test [9]; 1.31 in test [10]; -0.343 with Albumin (Bos taurus); 0.391 in test [12]; -0.0649 in [13]. Further, the composite z-score was 0.697 in [14]; 0.88 in test [15]; -0.153 in [16]; 1.32 with Sam68 (KHDRBS1); 0.276 in test [17]; 1.15 in [18]. The molecule also displayed a z-score in test [2] of -5.06. In addition, the composite Z-score in test [11] was -0.213 (inactive).

On to `CCN1C(C)=C(C(=O)OC)[C@@H](c2ccccc2)N2C(=O)[C@@]3(C(=O)OC)O[C@@]12[C@@H]1C(=O)N(c2ccccc2)C(=O)[C@@H]13`, for which the composite z-score in test [1] is 0.121; in [3] it was 0.341; in [4] it was -0.173; in [5], -0.525; in test [6], -0.0758; in test [7], 0.0893. The composite z-score in test [8] was 0.221; in test [9] it was 0.905; in test [10] it was 0.38; with Albumin (Bos taurus) it was 0.846; in test [12], -0.055; in [13] it was -0.153. The composite z-score stood at 0.66 in test [14]; 0.463 in [15]; 0.581 in [16]; 1.14 in the test with Sam68 (KHDRBS1); 0.522 in test [17]; 0.744 in test [18]. The molecule also registered a z-score in test [2] of -0.181. The composite Z-score in test [11] is -0.0754 (inactive).

For the molecule `CN(C)c1ccc(C(O)C2C=CC3C(=O)NC(=O)C3N2Nc2ccc(Cl)cc2Cl)cc1` (stereo not given), the composite z-score in test [1] was 1.36; in test [3], -1.14; in [4] it was 0.615; in [5], -0.327; in [6], 0.0328; in test [7], 0.0993. Further, the composite z-score in test [8] turned out to be 1.21; in [9] it was 0.0689; in [10], 0.359; in the test with Albumin (Bos taurus), 0.667; in [12] it was 0.0961; in test [13], 0.046. For the same molecule, the composite z-score in [14] is 0.735; in test [15], 2.51; in test [16] it was 0.305; in the test on Sam68 (KHDRBS1), 0.708; in test [17], -0.0762; in test [18], 0.332. This molecule gave a z-score in test [2] of -0.0428. The composite Z-score in test [11] was 0.66 (inactive).

Take `C=CC[C@]1(C(=O)O)N=C(c2ccc(OCCCO)cc2)O[C@H]1c1ccccc1`: the composite z-score is -0.726 in test [1]; -0.764 in test [3]; 1.21 in test [4]; 0.994 in test [5]; -0.124 in test [6]; 0.216 in [7]. Moreover, the composite z-score in test [8] is 0.448; in [9] it was 0.498; in test [10] it was 0.378; with Albumin (Bos taurus), 0.769; in test [12], -0.0591; in test [13] it was 0.0415. For the same molecule, the composite z-score in test [14] was 0.758; in test [15], 2.37; in [16] it was 0.563; in the test with Sam68 (KHDRBS1), 0.351; in test [17] it was -0.916; in test [18], 0.486. Moreover, in [2], the z-score was -0.138. Besides, the composite Z-score in test [11] is 0.523 (inactive).

On to `COCCOC(=O)N1C(=O)[C@@]2(c3cc(C#CC4=CCCCC4)ccc31)[C@H](C(=O)NC[C@H](O)c1ccccc1)[C@H]1C(=O)O[C@H](c3ccccc3)[C@H](c3ccccc3)N1[C@@H]2c1ccccc1OCCO`, for which the composite z-score in test [1] was 0.453; in test [3], 0.394; in test [4], 1.43; in [5], 0.635; in test [6] it was 0.0246; in [7], 0.443. Also, the composite z-score in test [8] is 0.216; in test [9], 0.814; in test [10], 2.18; in the test with Albumin (Bos taurus), 0.648; in [12], 0.315; in test [13], -0.0311. Also, the composite z-score in test [14] was 0.358; in test [15] it was 1.11; in test [16], 0.474; in the test with Sam68 (KHDRBS1), 1.3; in test [17], 0.239; in test [18], 1.09. The molecule further came in with a z-score in [2] of -3.01. Moreover, in [11], the composite Z-score was 0.155 (inactive).

In the case of `O=C1OCC=C[C@H]2OC34C=CCN(Cc5ccccc5)C(=O)[C@H]3N(CCCCCO)C(=O)[C@@H]4[C@@H]12` (stereo not given in full), the composite z-score was -0.646 in test [1]; -1.84 in test [3]; -0.398 in test [4]; 1.08 in [5]; -0.169 in test [6]; -0.138 in test [7]. The composite z-score in test [8] was 0.161; in test [9], -0.328; in test [10], -1.52; with Albumin (Bos taurus) it was -0.711; in test [12] it was -0.231; in test [13], -0.207. The composite z-score is 0.605 in test [14]; 0.096 in [15]; -0.493 in test [16]; -0.673 with Sam68 (KHDRBS1); -0.99 in test [17]; -1.11 in [18]. The same molecule registered a z-score in test [2] of -0.615. Moreover, the composite Z-score in [11] was 1.78 (inactive).

Consider `CCCC=C(CCC)[C@@H](NS(=O)(=O)c1cccc(C(F)(F)F)c1)c1ccc(C(=O)OC)cc1`, for which the composite z-score in [1] was 1.19; in test [3] it was -0.81; in test [4], 0.266; in test [5], -0.385; in test [6] it was 1.12; in test [7] it was 1.06. For the same molecule, the composite z-score in test [8] was 2.97; in test [9] it was 0.209; in test [10], 0.398; with Albumin (Bos taurus), -0.0532; in test [12], 1.7; in test [13] it was 1.06. Moreover, the composite z-score was 0.169 in [14]; 0.455 in test [15]; 0.134 in [16]; 0.601 in the test on Sam68 (KHDRBS1); -1.35 in [17]; 0.804 in test [18]. Besides, the z-score in [2] was -0.0175. Also, in [11], the composite Z-score is 0.136 (inactive).
